Source: PubChem BioAssay (The Scripps Research Institute Molecular Screening Center)
Sampled rows, rich in hits. Any-hit rate of the full collection: about 2.9%.
ZTA DNA inh: counter-screen for EBNA-1 inhibitors: inhibitors of Epstein-Barr virus ZTA. P03206. ZTA-DNA binding, fluorescence polarization. inhibition, % at 11 µM. 320,000 compounds, 0.15% hits. AID 2234; in the data active means inhibition above about 33%
EBNA-1 inh: blocks EBNA-1 binding to DNA. 300,000 compounds, 0.34% hits. EBNA-1 DNA binding, fluorescence polarization. inhibition, % at 14.8 µM; in the data active means inhibition above about 28%
PAFAH1B3 inh: blocks human PAF acetylhydrolase 1B catalytic subunit 3; Q15102; 340,000 compounds, 0.28% hits; inhibition, % at 3.39 µM; recombinant PAFAH1B3, FP-rhodamine probe, fluorescence polarization;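 active means inhibition above the screen-wide average of all tested compounds plus 3 SD, cut at about 25% in these data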;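 further: 0% = enzyme with DMSO only and 100% = wells lacking PAFAH1B3 protein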
PAFAH1B2 inh: PAFAH1B2 (human) inhibition. AID 492953. recombinant PAFAH1B2, FP-rhodamine activity probe, fluorescence polarization. P68402. 340,000 compounds, 1.2% hits. inhibition, % at 3.39 µM;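 active means inhibition above the mean of all tested compounds plus 3 SD, cut at about 24% in these data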;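 further: 0% = enzyme with DMSO and 100% = wells lacking PAFAH1B2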
Target sequence (P68402 whole entry, looked up): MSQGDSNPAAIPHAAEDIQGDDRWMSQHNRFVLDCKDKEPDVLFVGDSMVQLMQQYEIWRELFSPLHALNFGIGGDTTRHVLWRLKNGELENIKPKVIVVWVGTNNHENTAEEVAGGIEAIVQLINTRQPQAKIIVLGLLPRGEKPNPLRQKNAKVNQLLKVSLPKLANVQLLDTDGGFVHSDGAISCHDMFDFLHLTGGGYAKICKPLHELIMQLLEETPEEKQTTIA
PAFAH2 inh: PAFAH2 (human) inhibition; Q99487; recombinant PAFAH2, FP-rhodamine activity probe, fluorescence polarization; inhibition, % at 3.39 µM; 340,000 compounds, 0.99% hits;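 active means inhibition above the mean over all tested compounds plus 3 SD, cut at about 30% in these data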;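 further: inhibitors block probe labeling of enzyme so polarization drops; 0% = enzyme with DMSO and 100% = wells lacking PAFAH2 protein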
pPAFAH FP inh: pPAFAH (human) enzyme inhibition | AID 463082 | inhibition, % at 3.39 µM | 330,000 compounds, 1.5% hits | recombinant pPAFAH, FP-rhodamine probe fluorescence polarization;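 active means inhibition above the mean inhibition across the screen plus 3 SD, cut at about 25% in these data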;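 further: inhibitors block binding of the rhodamine activity-based probe so polarization drops; 0% = enzyme with DMSO and 100% = wells lacking pPAFAH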
Target sequence (Q13093 whole entry, looked up): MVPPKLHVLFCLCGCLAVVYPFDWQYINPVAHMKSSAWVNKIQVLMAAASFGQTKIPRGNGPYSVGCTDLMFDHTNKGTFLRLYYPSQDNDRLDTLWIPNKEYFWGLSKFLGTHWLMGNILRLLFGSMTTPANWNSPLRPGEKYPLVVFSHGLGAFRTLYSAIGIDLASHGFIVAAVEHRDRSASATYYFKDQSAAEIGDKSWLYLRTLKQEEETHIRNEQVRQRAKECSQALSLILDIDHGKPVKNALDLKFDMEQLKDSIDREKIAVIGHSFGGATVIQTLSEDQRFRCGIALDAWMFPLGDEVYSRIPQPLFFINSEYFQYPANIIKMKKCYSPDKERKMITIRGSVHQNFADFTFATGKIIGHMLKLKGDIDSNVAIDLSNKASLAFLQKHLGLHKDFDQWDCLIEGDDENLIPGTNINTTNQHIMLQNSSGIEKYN
pPAFAH confirm: confirmation of human plasma PAF acetylhydrolase (pPAFAH) inhibitors; shares compounds with pPAFAH FP inh; recombinant pPAFAH, FP-Rh probe fluorescence polarization; inhibition, % at 3.39 µM; 2,300 compounds, 72% hits;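 active means mean inhibition of the triplicate above the hit cutoff set for the earlier primary screen, cut at about 25% in these data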;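 further: 0% = enzyme with DMSO and 100% = wells lacking pPAFAH enzyme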
* hit, by the source's call; . = no result given.

SMILES | ZTA DNA inh | EBNA-1 inh | PAFAH1B3 inh | PAFAH1B2 inh | PAFAH2 inh | pPAFAH FP inh | pPAFAH confirm
Cc1cc(C)nc(N/N=C/C2=C(N3CCOCC3)C(=C\c3ccc(Cl)cc3)/CC2)n1 | 8 | 1 | 8 | 5 | 11 | 62* | 98*
O=C(CCCCCNc1nc(=S)[nH]c2ccccc12)NCCc1c[nH]c2ccccc12 | 16 | 15 | -1 | 2 | 6 | 12 | .
CCN(CC(=O)NCc1cccs1)C(=O)/C=C/c1cc(OC)ccc1OC | 9 | . | 0 | 0 | 1 | 4 | .
COc1ccc(CCNC(=O)CCS(=O)(=O)c2ccc3nc(C)sc3c2)cc1OC | -2 | 11 | -4 | 5 | 11 | -3 | .
O=c1cc(-c2ccccc2)oc2cc(O)c(O)c(O)c12 | . | . | 17 | 3 | 22 | 56* | 69*
CCN=c1scc(C)n1/N=C/c1ccc(O)c(O)c1O | -18 | -12 | 9 | 0 | 13 | 46* | 11
N#CCN(CC#N)C(=O)C1c2ccccc2Oc2ccccc21 | 1 | -20 | 12 | 2 | 5 | 62* | 3
Cc1nc(NC(=O)COC(=O)CCC(=O)c2cccs2)c(Cl)cc1Cl | -8 | 5 | 6 | 0 | 4 | 21 | .
Cn1c2ccccc2c(=O)c2ccc(NCCc3cccs3)cc21 | . | . | 10 | 12 | 21 | 38* | 16
CCCN(C(=O)COc1ccc(C(C)=O)cc1OC)C1CCS(=O)(=O)C1 (centres undefined) | -2 | . | 3 | 7 | 0 | -1 | .
O=S(=O)(c1ccc(NC(=S)N/N=C/c2ccc(O)c(O)c2)cc1)N1CCOCC1 | -2 | -9 | 12 | 6 | 5 | 65* | 61*
O=C(O)c1ccc(NS(=O)(=O)c2ccc(NC(=O)c3ccccc3Cl)cc2)cc1 | 10 | 7 | 4 | 4 | -6 | 3 | .
CC(NC(=S)Nc1cccc(F)c1)C(c1cccs1)N1CCOCC1 (centres undefined) | -7 | 4 | 8 | 8 | 5 | 47* | 2
CCCCC1C(=O)N(c2ccccc2)N(c2ccc(O)cc2)C1=O (centres undefined) | -1 | 0 | 7 | 4 | 4 | 3 | .
O=c1[nH]c(/C=C/c2ccccc2)c([N+](=O)[O-])c(=O)[nH]1 | . | . | 24 | 11 | -7 | . | .
COc1ccc(S(=O)(=O)N2CCOC2CNC(=O)C(=O)NCc2ccc3c(c2)OCO3)cc1 (centres undefined) | -7 | 4 | 13 | 11 | -1 | 7 | .
COc1ccc(C(=O)N/C(=C\c2ccco2)C(=O)NC2CCS(=O)(=O)C2)cc1 (centres undefined) | -6 | -20 | 3 | -1 | 4 | -2 | .
CCOCCCNC(=O)c1cc(=O)n(Cc2cccc(C)c2)c2ccccc12 | 8 | 6 | 8 | 0 | 0 | -1 | .
COc1cccc(NC(=O)Nc2cc(C(=O)NCC3CCCO3)ccc2N2CC3CC(C2)c2cccc(=O)n2C3)c1 (centres undefined) | -1 | -1 | 10 | 1 | 7 | 62* | 61*
CCOc1cc(/C=C2\C(=O)ON=C2c2ccccc2)cc(Br)c1O | 4 | 4 | 4 | 7 | 27 | -1 | .
CCN(C(=O)COc1cc(=O)n(C)c2ccccc12)c1cccc(Cl)c1 | 7 | 4 | -6 | 1 | 0 | 23 | .
CC1(C)CCC/C(=C\c2ccccc2)C1=O | -4 | 1 | 4 | 3 | 2 | 46* | 8
Cc1cc(/C=C2/SC(=S)N(c3cccc(Cl)c3)C2=O)c(C)n1-c1cccnc1 | 6 | -1 | -6 | 2 | 9 | 39* | 37*
Cc1[nH]c2ccccc2c1N=Nc1ccccc1C(=O)O | -1 | -13 | 20 | 6 | 9 | 47* | 31*
CC1(C)Cc2c(cnn2-c2cccc(F)c2)C(NC(=O)CSc2ccncc2)C1 (centres undefined) | -2 | 11 | 2 | 2 | 1 | 1 | .
SMILES | ZTA DNA inh | EBNA-1 inh | PAFAH1B3 inh | PAFAH1B2 inh | PAFAH2 inh | pPAFAH FP inh | pPAFAH confirm
O=C1c2cc(Br)ccc2N(Cc2ccc(Br)cc2)S(=O)(=O)C1c1cc(Cl)c(Cl)cc1[N+](=O)[O-] (centres undefined) | . | . | 20 | 44* | 54* | 45* | 55*
O=c1nc(/C=C/c2cccn2-c2ccc([N+](=O)[O-])cc2)cc(C(F)(F)F)[nH]1 | 3 | 12 | 1 | 9 | 6 | 36* | 15
Cc1ccc(Cl)cc1NC(=O)c1cc2ccccc2cc1O | -9 | 4 | 4 | 2 | 2 | 35* | 14
O=C(O)Cc1sc(Nc2cccc3ccccc23)nc1-c1ccc(Cl)cc1 | 2 | -2 | 8 | 8 | 11 | 4 | .
Cc1sc2ncnc(SCC(=O)c3ccc4c(c3)OCCO4)c2c1-c1ccccc1 | 1 | 19 | 6 | -5 | -4 | 0 | .
Cc1ccc(-n2ccc(=O)c(C(=O)Nc3ccc(S(=O)(=O)Nc4onc(C)c4C)cc3)n2)cc1 | 7 | -20 | 12 | 2 | 4 | -1 | .
O=C(COC(=O)CNC(=O)c1ccc2c(c1)OCO2)Nc1ncc(Cl)cc1Cl | 4 | 6 | 9 | -2 | 3 | 7 | .
O=C(O/N=C(\c1ccccc1)c1ccncc1)c1ccccc1Cl | -17 | -11 | 9 | 88* | 25 | 45* | 23
COc1cc(/C=N/Nc2nc3ccccc3s2)cc([N+](=O)[O-])c1O | 5 | 8 | 9 | 14 | 24 | 43* | 47*
N#Cc1ccccc1NC(=O)c1ccc2c(c1)OCCO2 | 15 | 0 | -2 | -4 | 16 | 3 | .
CN(/N=C/c1ccc(O)cc1O)c1nc(-c2ccccc2)cc(-c2ccccc2)n1 | -15 | -6 | 16 | -2 | 3 | 37* | 10
O=C(NCCN1CCOCC1)c1ccc(NS(=O)(=O)c2cccc([N+](=O)[O-])c2)cc1 | -8 | -7 | 3 | 1 | -6 | -7 | .
CN(CC(=O)Nc1ccccc1Br)C(=O)Cn1[nH]c(=O)c2ccccc2c1=O | -13 | . | 5 | 1 | 3 | -6 | .
O=C(NCc1ccccc1)c1ccc2nc(-c3ccco3)c(-c3ccco3)nc2c1 | 9 | 17 | 12 | 15 | 29 | 71* | 58*
CCCCCCCC/C=C\CCCCCCCC(=O)NCCc1ccc(O)c(O)c1 | 26 | -1 | 12 | 8 | -27 | 70* | 62*
O=C(CC1Nc2cccc3cccc(c23)NC1=O)Nc1ccccc1 (centres undefined) | -9 | 13 | 18 | 4 | 58* | 52* | 12
CN(C)C(=O)NC(Nc1ccc(Cl)cc1Cl)C(Cl)(Cl)Cl (centres undefined) | 12 | 9 | 4 | 1 | 9 | 42* | 4
Cc1ccc(/C=C2/NC(=O)N(Cc3ccccc3)C2=O)o1 | 0 | 5 | 1 | 2 | 2 | 10 | .
